# Results filed as inconclusive are left out. Where a call stands in place of a potency, no number is given. Activity calls are given as the source filed them. Calls follow the shape of the dose curve; as a rule, active = well fitted cell-killing curve with a large enough effect in the repeat runs; inconclusive = weak or mixed curves, or effect the other way; inactive = flat fitted curve, though single readings scatter.
# Assay: qHTS assay to identify small molecule agonists of the TGF-beta/Smad signaling pathway - cell viability counter screen (AID 1346829); also: nearly all actives have a fitted effect of over 45% in size; as to activity change, negative = cytotoxicity: top concentration of the series differs between compounds
# Settings: SBE-bla HEK293T viability, CellTiter-Glo luminescence, 5 h; series mostly up to 76.8 µM
# From the text: National Center for Advancing Translational Sciences [NCATS]
# NIH Chemical Genomics Center [NCGC]
# U.S. Environmental Protection Agency [EPA]
# National Institutes of Environmental Health Sciences [NIEHS]
# National Toxicology Program [NTP]
# U.S. Food and Drug Administration [FDA]
# Transforming growth factor beta (TGF-beta) superfamily consists of a large number of structurally related dimeric proteins that act as hormones or local mediators in regulating a wide range of biological functions. This superfamily includes TGF-betas themselves, the bone morphogenetic proteins (BMPs) and the activins. These ligands induce oligomerization of serine/threonine receptor kinases and phosphorylate the cytoplasmic signaling molecules of Smad protein family. CellSensor SBE-bla HEK 293T cell line (Life Technologies, Carlsbad, CA), responsive to TGF-beta was used to screen Tox21 10K compound library for identification of agonists/antagonists of the Smad signaling pathway. This cell line contains a beta-lactamase reporter gene under control of the Smad binding element (SBE) stably integrated into HEK 293T cells. Also cytotoxicity of the compounds was tested in parallel by measuring the cell viability using CellTiter-Glo assay system in the same wells.
# Tox21 Assay Protocol Summary:
# SBE-bla HEK 293T cells were dispensed at 4,000/well in 6 uL of assay medium into black wall/clear-bottom 1536-well plates using a Multidrop Combi (ThermoFisher Scientific, Waltham, MA) dispenser. After the assay plates were incubated at 37 C and 5% CO2 for an overnight, 23 nL of compounds dissolved in DMSO, positive controls or DMSO only was transferred to the assay plate by a Pintool station (Kalypsys, San Diego, CA). The assay plates were incubated at 37 C and 5% CO2 for 5 hr. One uL of LiveBLAzer B/G FRET substrate (Life Technologies) was added using a Flying Reagent Dispenser (FRD, Aurora Discovery, San Diego, CA) and the plates were incubated at room temperature for 2 hr. Fluorescence intensity (405 nm excitation, 460 nm and 530 nm emissions) was measured using an Envision plate reader (PerkinElmer, Shelton, CT). For cytotoxicity read, 4 uL of CellTiter-Glo reagent (Promega Corporation, Madison, WI) was added to each well of the assay plates using FRD. After 30min incubation at room temperature, the luminescence intensity was measured using ViewLux plate reader (PerkinElmer).
# Potency is read from the fitted curve at half-maximal effect.
Structure (SMILES),Potency,"activity change, negative = cytotoxicity"
CC(C)c1c(CN(C)C(C)Cc2ccccc2)n(C)n(-c2ccccc2)c1=O (stereo not given),inactive,
Nc1c(Cl)c(Cl)c(Cl)c(Cl)c1Cl,inactive,
c1ccc(Nc2ccc(Nc3ccccc3)cc2)cc1,inactive,
ClC1(Cl)C2(Cl)C3(Cl)C4(Cl)C(Cl)(Cl)C5(Cl)C3(Cl)C1(Cl)C5(Cl)C24Cl (stereo not given),inactive,
Cc1ccc2cc3c(ccc4ccccc43)c3c2c1CC3,inactive,
CCCC[N+]1(C)CCCC1 (tested in a mixture with another compound),inactive,
CCOC(=O)Cc1ccccc1,inactive,
Brc1ccc(Oc2ccc(Br)cc2Br)c(Br)c1,inactive,
CC(Cl)CCl (stereo not given),inactive,
CNC(=O)/C=C(\C)OP(=O)(OC)OC,inactive,
O=C(NC(=O)c1c(F)cccc1F)Nc1ccc(Oc2ccc(C(F)(F)F)cc2Cl)cc1F,inactive,
CCNc1nc(NC(C)C(C)C)nc(SC)n1 (stereo not given),inactive,
Clc1ccc(C2(Cn3cncn3)OCCO2)c(Cl)c1,inactive,
COC(=O)/C=C(\C)OP(=O)(OC)OC,inactive,
CO/N=C(\C(=O)OC)c1ccccc1CO/N=C(\C)c1cccc(C(F)(F)F)c1,inactive,
[C-]1=CC=CC1.[Cl][Zr+2][Cl].c1cc[cH-]c1,inactive,
CCCN,inactive,
[O-][Cl+3]([O-])([O-])O,inactive,
CC1(C)C(C=C(Cl)Cl)C1C(=O)OC(C#N)c1ccc(F)c(Oc2ccccc2)c1 (stereo not given),inactive,
CCC(C)Nc1c([N+](=O)[O-])cc(C(C)(C)C)cc1[N+](=O)[O-] (stereo not given),inactive,

Structure (SMILES),Potency,"activity change, negative = cytotoxicity"
CCN(CC)C(=O)N[C@@H]1C=C2c3cccc4[nH]cc(c34)C[C@@H]2N(C)C1,inactive,
CC(C)N(C(=O)CCl)c1ccccc1,inactive,
Cc1ccn2nc(S(=O)(=O)Nc3c(F)cccc3F)nc2n1,inactive,
CC1=C2C[C@H]3[C@@H](CC=C4C[C@@H](O)CC[C@@]43C)[C@@H]2CC[C@]12O[C@@H]1C[C@H](C)CN[C@H]1[C@H]2C,inactive,
O=C(O)CCCCCCNC1c2ccccc2CCc2ccccc21,inactive,
Cc1c([N+](=O)[O-])cc2c(c1[N+](=O)[O-])C(C)(C)CC2(C)C,inactive,
N#Cc1ccc(N(CC(N)=O)CC(F)(F)F)cc1C(F)(F)F,inactive,
Clc1c(Cl)c(Cl)c(Cl)c(Cl)c1Cl,,6.4% [at 6.97 µM] (inactive)
O.O.O.O.O.O.O=S(=O)([O-])[O-].[Ni+2],inactive,
C[C@H]1[C@H](c2ccc(Cl)cc2)SC(=O)N1C(=O)NC1CCCCC1,inactive,
S=C=NCCc1ccccc1,inactive,
CN1CCc2cc(Cl)c(O)cc2[C@H]2c3ccccc3CC[C@@H]21,inactive,
COc1nc(C)nc(NC(=O)NS(=O)(=O)c2ccccc2Cl)n1,inactive,
CC1CN1 (stereo not given),inactive,
O=C(N[C@H]1N=C(c2ccccc2F)c2cccc3c2N(CC3)C1=O)c1cc2ccccc2[nH]1,inactive,
C#CC1(O)CCCCC1,inactive,
CCC[CH2][Sn]([CH2]CCC)([CH2]CCC)[CH2]CCC,38.9 µM (active),
Fc1ccc(C(OCCN2CCN(CCCc3ccccc3)CC2)c2ccc(F)cc2)cc1,23.9 µM (active),
CC(Cc1ccc2c(c1)OCO2)NO (stereo not given),inactive,
CC(Cc1ccc(OCC(=O)O)cc1)NCC(O)c1csc(C(F)(F)F)n1 (stereo not given),inactive,

# Source: PubChem BioAssay (Tox21)
